Laboratory results from PubChem BioAssay (EPA / NIEHS).
Some compounds were tested as several samples or in several runs, with calls that do not always agree. Calls of active or inactive are those of the source. How the source made its calls: active means hit-call score of the fitted dose curve at least 0.9, where 1 is the maximum; inactive means score below 0.9.

Columns and labels:
[1] = read-out: Interleukin-8 (IL8), CXCL8 (gene 3576); experiment: BSK_MyoF_IL8: BioMAP Diversity Plus: MyoF Assay for Interleukin-8 (IL8) Biomarker Activity (AID 2284261); conditions: primary human lung fibroblasts
In short: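 Human lung fibroblast (MyoF system) cultures dosed for 24 h, then IL-8 measured by ELISA. Response taken relative to DMSO; parallel SRB total-protein staining for cytotoxicity.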

[2] = read-out: CD90, THY1 (gene 7070); experiment: BSK_BF4T_CD90: BioMAP Diversity Plus: BF4T Assay for CD90 Biomarker Activity (AID 2284262); conditions: primary human bronchial epithelial cells with fibroblasts
In short: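 CD90 levels by ELISA after 24 h treatment of human bronchial epithelial cell/dermal fibroblast cultures, analysed versus DMSO. Overt cytotoxicity checked in parallel cultures by sulforhodamine B staining.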

[3] = read-out: Interleukin-8 (IL8), CXCL8 (gene 3576); experiment: BSK_BF4T_IL8: BioMAP Diversity Plus: BF4T Assay for Interleukin-8 (IL8) Biomarker Activity (AID 2284263); conditions: primary human bronchial epithelial cells with fibroblasts
In short: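 Human bronchial epithelial cells with dermal fibroblasts co-culture; IL-8 measured by ELISA 24 hours after dosing, fitted vs DMSO. Cytotoxicity tracked in parallel cultures by SRB total-protein staining.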

[4] = read-out: Interleukin-1 alpha (IL1a), IL1A (gene 3552); experiment: BSK_BF4T_IL1a: BioMAP Diversity Plus: BF4T Assay for Interleukin-1 alpha (IL1a) Biomarker Activity (AID 2284264); conditions: primary human bronchial epithelial cells with fibroblasts
In short: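 ELISA read-out of IL-1α from bronchial epithelial cell/dermal fibroblast co-cultures 24 h after compound addition. Increases scored against DMSO negative control. Cytotoxicity monitored by sulforhodamine B staining of parallel cultures.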

[5] = read-out: Decorin, DCN (gene 1634); experiment: BSK_MyoF_Decorin: BioMAP Diversity Plus: MyoF Assay for Decorin Biomarker Activity (AID 2284265); conditions: primary human lung fibroblasts
In short: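 Human lung fibroblast cultures were dosed for 24 h, and decorin was then measured by ELISA. Parallel cultures were stained with sulforhodamine B for total protein as a cytotoxicity check. Gain of signal was fitted relative to DMSO.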

[6] = BSK_MyoF_SRB: Viability Assessment in the BioMAP Diversity Plus: MyoF Assay (AID 2284267); conditions: primary human lung fibroblasts;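 further: total protein by SRB absorbance in parallel cultures as cytotoxicity measure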
In short: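 Cytotoxicity read-out: after 10% TCA fixation, parallel human lung fibroblast cultures were stained with 0.1% SRB at 24 h post-dosing and read at 560 nm; DMSO served as baseline.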

[7] = read-out: Matrix Metallopeptidase 1 (MMP1), MMP1 (gene 4312); experiment: BSK_MyoF_MMP1: BioMAP Diversity Plus: MyoF Assay for Matrix Metallopeptidase 1 (MMP1) Biomarker Activity (AID 2284268); conditions: primary human lung fibroblasts
In short: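 Human lung fibroblast primary cells; MMP1 measured by ELISA 24 h after dosing, fitted in the positive direction relative to DMSO. Parallel SRB staining (0.1%, after 10% TCA fixation, 560 nm) assesses overt cytotoxicity.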

[8] = read-out: TIMP metallopeptidase inhibitor 1 (TIMP1), TIMP1 (gene 7076); experiment: BSK_MyoF_TIMP1: BioMAP Diversity Plus: MyoF Assay for TIMP metallopeptidase inhibitor 1 (TIMP1) Biomarker Activity (AID 2284269); conditions: primary human lung fibroblasts
In short: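 ELISA read-out of TIMP-1 from primary human lung fibroblast cultures 24 h after compound dosing; gain of signal relative to DMSO vehicle baseline defines activity.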

[9] = read-out: Matrix Metallopeptidase 1 (MMP1), MMP1 (gene 4312); experiment: BSK_BF4T_MMP1: BioMAP Diversity Plus: BF4T Assay for Matrix Metallopeptidase 1 (MMP1) Biomarker Activity (AID 2284270); conditions: primary human bronchial epithelial cells with fibroblasts
In short: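 MMP-1 quantified by ELISA in primary human bronchial epithelial/dermal fibroblast co-cultures, 24 hours post-dosing, with DMSO as baseline; parallel sulforhodamine B staining (560 nm) tracks overt cytotoxicity.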

[10] = read-out: Matrix Metallopeptidase 3 (MMP3), MMP3 (gene 4314); experiment: BSK_BF4T_MMP3: BioMAP Diversity Plus: BF4T Assay for Matrix Metallopeptidase 3 (MMP3) Biomarker Activity (AID 2284271); conditions: primary human bronchial epithelial cells with fibroblasts
In short: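 MMP-3 level read by ELISA after 24 h chemical exposure of bronchial epithelial cell/dermal fibroblast co-cultures, fitted upward relative to DMSO. Parallel cultures stained with 0.1% SRB after TCA fixation gauge overt cytotoxicity.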

[11] = read-out: Tissue plasminogen activator (tPA), PLAT (gene 5327); experiment: BSK_BF4T_tPA: BioMAP Diversity Plus: BF4T Assay for Tissue plasminogen activator (tPA) Biomarker Activity (AID 2284272); conditions: primary human bronchial epithelial cells with fibroblasts
In short: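 tPA level quantified by ELISA at 24 h post-treatment in bronchial epithelial/dermal fibroblast co-cultures, gain of signal scored against DMSO baseline. Parallel cultures stained with 0.1% SRB (560 nm) to flag overt cytotoxicity.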

[12] = BSK_BF4T_SRB: Viability Assessment in the BioMAP Diversity Plus: BF4T Assay (AID 2284274); conditions: primary human bronchial epithelial cells with fibroblasts
In short: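 Cytotoxicity measured as total protein: cells fixed with 10% TCA, stained with 0.1% SRB, read at 560 nm. Bronchial epithelial/dermal fibroblast co-culture, 24 h after dosing, with positive-direction fitting relative to DMSO.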

[13] = read-out: urokinase Plasminogen Activator (uPA), PLAU (gene 5328); experiment: BSK_BF4T_uPA: BioMAP Diversity Plus: BF4T Assay for urokinase Plasminogen Activator (uPA) Biomarker Activity (AID 2284275); conditions: primary human bronchial epithelial cells with fibroblasts
In short: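 uPA levels measured by ELISA at 24 hours in BF4T cultures (bronchial epithelial cells plus dermal fibroblasts) and compared with DMSO; cytotoxicity tracked in parallel cultures by sulforhodamine B staining.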

[14] = read-out: Matrix Metallopeptidase 9 (MMP9), MMP9 (gene 4318); experiment: BSK_BF4T_MMP9: BioMAP Diversity Plus: BF4T Assay for Matrix Metallopeptidase 9 (MMP9) Biomarker Activity (AID 2284276); conditions: primary human bronchial epithelial cells with fibroblasts
In short: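 MMP-9 levels were measured by ELISA after 24 h exposure of bronchial epithelial cell/dermal fibroblast co-cultures, with DMSO as baseline. Parallel cultures were stained with 0.1% SRB after TCA fixation, read at 560 nm, to flag overt cytotoxicity.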

[15] = read-out: Interleukin-8 (IL8), CXCL8 (gene 3576); experiment: BSK_IMphg_IL8: BioMAP Diversity Plus: IMphg Assay for Interleukin-8 (IL8) Biomarker Activity (AID 2284277); conditions: primary human endothelial cells with macrophages
In short: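 IL-8 levels were measured by ELISA 24 h after dosing in primary human venular endothelial cell–macrophage cultures, referenced to DMSO; parallel SRB staining monitored overt cytotoxicity.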

[16] = read-out: Intercellular Adhesion Molecule 1 (ICAM1), ICAM1 (gene 3383); experiment: BSK_BE3C_ICAM1: BioMAP Diversity Plus: BE3C Assay for Intercellular Adhesion Molecule 1 (ICAM1) Biomarker Activity (AID 2284278); conditions: primary human bronchial epithelial cells;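 further: cell-surface ICAM-1 protein level quantified by ELISA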
In short: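 ICAM-1 quantified by ELISA and fitted against DMSO baseline, 24 h post-dosing in BE3C cultures of primary human lung bronchial epithelial cells. Cytotoxicity checked in parallel cultures by total protein SRB staining.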

[17] = read-out: Interferon-inducible T-cell alpha chemoattractant (ITAC), CXCL11 (gene 6373); experiment: BSK_BE3C_ITAC: BioMAP Diversity Plus: BE3C Assay for Interferon-inducible T-cell alpha chemoattractant (ITAC) Biomarker Activity (AID 2284279); conditions: primary human bronchial epithelial cells
In short: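 ELISA read-out of I-TAC after 24 h chemical dosing of human lung primary bronchial epithelial cells; gain-of-signal fit vs DMSO baseline. Parallel SRB total-protein staining (0.1% SRB, 10% TCA fixation, 560 nm) assessed cytotoxicity.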

[18] = read-out: Interleukin-8 (IL8), CXCL8 (gene 3576); experiment: BSK_BE3C_IL8: BioMAP Diversity Plus: BE3C Assay for Interleukin-8 (IL8) Biomarker Activity (AID 2284280); conditions: primary human bronchial epithelial cells
In short: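 Primary human bronchial epithelial cells (BE3C system) were exposed to test chemical for 24 h, and IL-8 levels were then measured by ELISA. Activity was fitted in the positive (gain-of-signal) direction against a DMSO negative-control baseline.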

[19] = read-out: KRT18 (gene 3875); experiment: BSK_BF4T_Keratin818: BioMAP Diversity Plus: BF4T Assay for Keratin 818 Biomarker Activity (AID 2284266); conditions: primary human bronchial epithelial cells with fibroblasts
In short: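 Keratin 8/18 levels quantified by ELISA after 24 h chemical treatment of bronchial epithelial cell/dermal fibroblast co-cultures, fitted in positive direction relative to DMSO. Parallel SRB staining tracks overt cytotoxicity.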

[20] = read-out: Plasminogen Activator Inhibitor-1 (PAI1), SERPINE1 (gene 5054); experiment: BSK_BF4T_PAI1: BioMAP Diversity Plus: BF4T Assay for Plasminogen Activator Inhibitor-1 (PAI1) Biomarker Activity (AID 2284273); conditions: primary human bronchial epithelial cells with fibroblasts
In short: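 PAI-1 levels quantified by ELISA 24 h post-dosing in bronchial epithelial cell plus dermal fibroblast cultures. Signal gain referenced to DMSO baseline. Sulforhodamine B total-protein staining of parallel wells checked cytotoxicity.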

Measured: AC50

FC(F)(F)C(F)(F)C(F)(F)C(F)(F)C(F)(F)C(F)(F)CCS
inactive: [1] | [2] | [3] | [4] | [5] | [6] | [7] | [8] | [9] | [10] | [11] | [12] | [13] | [14] | [15] | [16] | [17] | [18]
active: [4] 10.9 µM | [15] 0.876 µM

CC(C)(C)C(=O)CC(=O)C(F)(F)C(F)(F)C(F)(F)F
inactive: all assays above

FC(F)(Br)C(F)(F)C(F)(F)C(F)(F)C(F)(F)C(F)(F)Br
not listed: [20]
inactive: all other assays above

Cc1ccc(S(=O)(=O)OCC(F)(F)C(F)(F)C(F)(F)C(F)(F)C(F)(F)C(F)F)cc1
not listed: [19] | [20]
inactive: all other assays above

N=C(N)C(F)(F)C(F)(F)C(F)(F)C(F)(F)C(F)(F)C(F)(F)C(F)(F)F
inactive: [1] | [2] | [3] | [4] | [5] | [6] | [7] | [8] | [9] | [10] | [11] | [12] | [13] | [14] | [15] | [16] | [17] | [18]
active: [10] 33.6 µM | [15] 30 µM | [18] 30 µM

OCC(F)(F)C(F)(F)C(F)(F)C(F)(F)C(F)(F)C(F)F
not listed: [19]
inactive: all other assays above

C=C(C)C(=O)OCCC(F)(F)C(F)(F)C(F)(F)C(F)(F)C(F)(C(F)(F)F)C(F)(F)F
not listed: [20]
inactive: all other assays above

O=S(=O)(O)C(F)(F)C(F)(F)C(F)(F)C(F)(F)C(F)(F)C(F)(F)C(F)(F)F
inactive: [1] | [2] | [3] | [4] | [5] | [19] | [6] | [7] | [8] | [9] | [10] | [11] | [12] | [13] | [14] | [15] | [16] | [17] | [18]
active: [3] 10.4 µM | [10] 15.6 µM

FC(F)(F)C(F)(F)C(F)(F)C(F)(F)C(F)(F)C(F)(F)C(F)(F)C(F)(F)F
inactive: all assays above

O=C(O)C(F)(F)C(F)(F)C(F)(F)F
not listed: [20]
inactive: all other assays above
